From PubChem BioAssay AID743279 (National Center for Advancing Translational Sciences (NCATS), 2014) come the findings set out here.

Molecules are shown by their SMILES. Hit rate of the full screen: of about 360,000 compounds, about 17,000 (4.7%) were called active. Roughly 5% stayed inconclusive and do not appear here. The sample holds actives, similar compounds and a random draw of the others, so the mix is not that of the screen. Unmarked numbers belong to inactive results. No stated cut-off is given here; in the data, active means activity change below about -50%; inconclusive means mostly about -30% to -49%; inactive means weaker than that.
On the % scale 0 is the no-effect control and ±100 the full control effect.

A short description of this assay: qHTS for Inhibitors of Inflammasome Signaling: IL-1-beta AlphaLISA Primary Screen. Conditions: THP-1 LPS/ATP IL-1B secretion, 16 h; at 57.5 µM, hits give low values. The method, boiled down:
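Secreted IL-1B measured by AlphaLISA bead assay after 16 h compound exposure of THP-1 cells; compounds (final up to 57.5 uM) added 1 h before LPS (250 ng/mL) and ATP (1.25 mM) stimulation; lower signal means less secretion.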
For the compound `Cc1cccn2c(=O)c(/C=C(\C#N)S(=O)(=O)c3ccc(Cl)cc3)c(N3CCC(C(N)=O)CC3)nc12`, the activity change was 0%.

Consider `OCCN1CCN(c2nnc(-c3ccccc3)c3ccccc23)CC1`, for which the activity change is 23.6%. The figure for `CNc1ccc(NC(C)=O)cc1[N+](=O)[O-]` is -5%; for `O=C(O)CC1=C(Nc2ccccc2)C(=O)N(c2ccccc2)C1c1ccc(Cl)cc1` (stereo unspecified) it is 0%; for `Clc1c(OCCCn2ccnc2)ccc2ccccc12` it is -77% (active). For `CC(OC(=O)C1CC(=O)N(Cc2ccccc2)C1)C(=O)Nc1ccccc1[N+](=O)[O-]` (stereo unspecified), the activity change is 16.6%.

`COC(=O)[C@]12CCCCC=C1N(Cc1ccco1)C(=O)[C@H](CC(=O)NCC1CCCCC1)C2`: the activity change was -8.27%. The figure for `Cc1cc(C)nc(S/C=C/C(=O)c2ccccc2)n1` is -104% (active). The figure for `CCC(C)CN1C(=O)CN(S(C)(=O)=O)CC1(C)C(=O)Nc1ccc2c(c1)OCCO2` (stereo unspecified) is -19.9%; for `C[C@@H]1CN([C@H](C)CO)C(=O)CCCn2nncc2CO[C@@H]1CN(C)S(=O)(=O)c1cccc(C#N)c1` it is 3.99%; for `C#CCOCCOCCOCCNc1nc(N2CCN(C(=O)CCCCCCCCCCNC(=O)Cn3cc(CCCCCN)nn3)CC2)nc(N2CCN(C(=O)CCCCCCCCCCNC(=O)[C@H](CO)n3cc(CCCSC)nn3)CC2)n1` it is -72.1% (active). The figure for `COc1cc2c(cc1OC)CN(C(=O)c1ccc(S(=O)(=O)N3CCCCCC3)cc1)CC2` is -4.82%. Turning to `Cc1ccc(NC(=O)c2cc([N+](=O)[O-])ccc2Cl)c(O)c1`, the activity change is -76% (active).

`COc1ccc(NC2CC(=O)N(C)C2=O)cc1` (stereo unspecified): the activity change was 19.6%. The figure for `S=C(Nc1cccc(Cl)c1)Nc1ccc2c(c1)OCCO2` is -23.6%; for `O=C1C2C3C=CC(C3)C2C(=O)N1c1ncc([N+](=O)[O-])s1` (stereo unspecified) it is 6.51%; for `O=C(NC1=CC(=O)c2ccccc2C1=O)c1ccccc1` it is -96.1% (active). As for `O=C(NCc1ccccc1)c1cccc(NC(=O)C2CCCCC2)c1`, the activity change was -13.6%.

On to `Cc1c(NC(=O)CSc2nnnn2-c2ccc(C(=O)O)cc2)c(=O)n(-c2ccccc2)n1C`, for which the activity change was 22.1%. For the compound `COc1ccc(NC(=O)CN2C(=O)NC(C)(c3ccccc3)C2=O)cn1` (stereo unspecified), the activity change was 12.7%. The result for `CCOc1c(Br)cc(/C=C2\C(=O)N(CCC#N)N=C2C)cc1OC` reads -62.4% (active); that for `CC1(c2cccc(Br)c2)NC(=O)N(CC(=O)NCCC2=CCCCC2)C1=O` (stereo unspecified), 1.79%.

As to `CCOc1cc(-c2cc(-c3ccc(NC(C)=O)cc3)nc(N)c2C#N)ccc1O`, the activity change was -53.1% (active).

Turning to `CC1(C)N=C(N)NC(Nc2ccc(Cl)cc2)=N1`, the activity change was -77.7% (active). The result for `Cc1cccc(-c2nc(Nc3ccc(O)cc3)c3ccccc3n2)c1` reads -81.3% (active); that for `COc1cc(CN2CCNC(=O)C2CC(=O)NCCc2ncccc2C)cc(OC)c1` (stereo unspecified), 16.2%; that for `O=C(Nc1cccc(C(=O)O)c1)/C(=C\c1ccccc1)NC(=O)c1ccc(Br)o1`, -24.2%. The result for `COc1ccc(C2=Nc3ccccc3NC(=O)C2N(C(=O)c2cc3ccccc3[nH]2)c2ccccc2)cc1` (stereo unspecified) reads 16.6%. Regarding `CN(C)C(=O)CCc1ccc2c3c([nH]c2c1)[C@]1(C)[C@@H](C(=O)N2CCCCC2)C[C@H](CC(=O)NCCC2=CCCCC2)C(=O)N1CC3`, the activity change was -30%. As for `CC(C)Oc1ccc(CCc2n[nH]c(=S)n2Cc2ccccc2)cc1`, the activity change was 16.3%. The result for `COc1cccc2cc(C(=O)N(C)C)c(=O)oc12` reads -12.7%; that for `O=C(Cc1ccc([N+](=O)[O-])cc1)NCCS(=O)(=O)N1CCN(c2ccccc2)CC1`, 16.3%; that for `COc1cc(S(=O)(=O)N(Cc2cccs2)C2CC2)ccc1-n1cnnn1`, 0%. For the compound `COc1cccc(OC)c1C(=O)Nc1ccc2c(c1)n(C)c(=O)n2C`, the activity change is 0%. Take `Cc1cc(C)c2c(n1)nn1c(-n3ccnc3)cc(C)nc21`: the activity change is -75.6% (active). For `COc1ccc(/C=C/C(=O)c2ccc(NS(=O)(=O)c3ccc(C)cc3)cc2)cc1O`, the activity change was -103% (active). On to `Cc1cccc(S(=O)(=O)N(C)C[C@@H]2OCc3cnnn3CCCC(=O)N([C@H](C)CO)C[C@@H]2C)c1`, for which the activity change is -0.819%. The result for `O=C(NCc1ccccc1Cl)c1csc([C@@H]2O[C@H](CO)[C@@H](O)[C@H]2O)n1` reads 6.54%. The result for `CS/C(=C\[N+](=O)[O-])Nc1ccc(C)cc1` reads -131% (active); that for `CC1CCCCC12NC(=O)N(CC(=O)Nc1ccc(S(=O)(=O)Nc3ncccn3)cc1)C2=O` (stereo unspecified), -5.14%; that for `O=C(OCc1cc(Cl)ccc1OC(F)F)c1cccnc1`, 26%. Take `COC(=O)C[C@H]1C=C[C@@H](NS(=O)(=O)c2ccc(C)cc2)[C@@H](CO)O1`: the activity change was 34.5%. The figure for `C#CCOCCOCCOCCNc1nc(N2CCN(C(=O)[C@H](C(C)C)n3cc(CCO)nn3)CC2)nc(N2CCN(C(=O)[C@H]([C@@H](C)CC)n3cc(CCCN=C(N)N)nn3)CC2)n1` is -5.99%; for `COc1cccc(CNC(=O)CN2C(=O)NC(Cc3ccccc3)(c3ccccc3)C2=O)c1` (stereo unspecified) it is -58.8% (active); for `O=C(Nc1ccccc1)c1ccccc1Br` it is 9.09%.

Take `Cc1ccc(-c2cnc(C(O)c3cc(Cl)cc(Cl)c3)[nH]2)cc1` (stereo unspecified): the activity change is 6.64%. The figure for `Cc1cc(-c2nnc(SCC(=O)Nc3ccc(F)cc3)n2N)n[nH]1` is 20.7%. Take `O=c1c(-c2ccc(Cl)cc2)[n+]([O-])c2ccccc2n1OCc1nc2ccccc2[nH]1`: the activity change was 14.2%. The figure for `COc1ccc(CCNC(=S)N2CCN(S(=O)(=O)c3ccc(Cl)cc3)CC2)cc1` is 0%. The figure for `CS(=O)(=O)c1sc2nc(-c3ccccc3)cc(-c3ccccc3)c2c1N` is -67.8% (active); for `CCNC(=O)C1CCCN(C(=O)c2ccc(OC)cc2OC)CC1` (stereo unspecified) it is 5.59%. Regarding `NC(=O)c1ccc(N2CCCC2)nc1`, the activity change is 5.48%. As to `S=C(NC1CCCCC1)NN1CCOCC1`, the activity change was 31.1%. The figure for `Cc1cc(O)ccc1-c1cc(C(=O)NCc2cc(C(F)(F)F)cc(C(F)(F)F)c2)[nH]n1` is -53.4% (active); for `CCOC(=O)/C(C#N)=C/c1cn(CCC(=O)O)nc1-c1ccc(Br)cc1` it is 0%. The figure for `Cc1cccc(-c2cnc(C(O)c3cc(C)cc(C)c3)[nH]2)c1` (stereo unspecified) is -1.76%. On to `O=C(COC(=O)/C=C/c1ccc(Br)o1)Nc1cccc(S(=O)(=O)N2CCOCC2)c1`, for which the activity change is 13.8%.

For the compound `CC(C)c1ccc(NC(=S)NNc2ccc(Cl)c(C(=O)O)c2)cc1`, the activity change was 20.7%.

For the compound `COc1ccc(N/C=C(\C2OC(=O)c3ccccc32)[N+](=O)[O-])cc1` (stereo unspecified), the activity change was -0.0924%. On to `CCCn1nnnc1NC(=O)COc1ccc(Cl)cc1C`, for which the activity change is -5.09%. For `COc1ccccc1-c1cc2nc(NCc3cccc(Cl)c3)ccn2n1`, the activity change is -19.9%.

Turning to `COc1ccc(CCNC(=O)CN2C(=O)COc3ccc(S(=O)(=O)N4CCCC4)cc32)cc1OC`, the activity change was -11.4%.

Regarding `COc1cccc(CC2(CO)CCN(Cc3cnc(-c4cccc(C)c4)nc3)CC2)c1`, the activity change was -64.4% (active). The result for `Cc1c(C(=O)N2CCN(c3ccc(F)cc3)CC2)oc2c1C(=O)CCC2` reads 14.7%. `Cc1nnc(SC(C)C(=O)c2c[nH]c3ccccc23)n1C1CC1` (stereo unspecified): the activity change is 0%. As to `CC1(C(=O)NCc2ccc(F)c(F)c2)Cc2c(-c3ccc4c(c3)OCO4)ccnc2O1` (stereo unspecified), the activity change was 46.6%. The figure for `N#CCCN(C(=O)Nc1ccc(Cl)c(Cl)c1)C1CCCCC1` is -24.2%. The figure for `COc1cccc2sc(N(CCCN(C)C)C(=O)CCS(=O)(=O)c3ccccc3)nc12` is -103% (active); for `CC1C(=O)N(Cc2cn(CC3CCCCC3)nn2)CCS(=O)(=O)N1Cc1ccc(-c2cccc(N(C)C)c2)cc1` (stereo unspecified) it is 0%. As for `COc1ccc(NC(=O)/C(N=Nc2cccc(S(=O)(=O)Nc3ccc(SC(F)F)cc3)c2)=C(\C)O)cc1`, the activity change is 2.19%.

Regarding `CCCNC(=O)C1(C)CCCN(Cc2cccc(C(F)(F)F)c2)C1` (stereo unspecified), the activity change was -10.2%. `CC(C)C[C@H]1CNC(=O)C(=O)N1C[C@H]1CCCN1C[C@H](Cc1ccc(O)cc1)N1C[C@H](CC(C)C)N(CC2CCCCCC2)C(=O)C1=O`: the activity change was -60.7% (active). The figure for `CC(C)(C)n1nnnc1C(c1ccc2ncccc2c1)N1CCSCC1` (stereo unspecified) is -23.4%; for `COc1ccc2nc(SCC(=O)Nc3c(C)cc(C)cc3C)[nH]c2c1` it is 15.5%.

With `Cc1ccc(S(=O)(=O)N(CC(=O)NN=C2CCN(C)CC2)c2ccc(F)cc2)cc1`, the activity change is 31%. Regarding `Oc1ccc(-n2nnnc2SCc2c(F)cccc2Cl)cc1`, the activity change was -11.4%.

For `CCCNC(=O)C[C@@H]1CC[C@@H]2[C@H](COC[C@H](O)CN2C(=O)c2cc(Cl)cc(Cl)c2)O1`, the activity change is 35%. The result for `Cc1cc(C(C)(C)C)cc(S(=O)(=O)Nc2ccc(C(=O)O)cc2)c1C` reads 0%; that for `CCOc1ccc(C(=O)Nc2cccc(-c3ccc4nncn4n3)c2)cc1`, 0%. For the compound `COc1ccc(C2=NN(C(=O)CSc3nnnn3C)C(c3ccco3)C2)cc1` (stereo unspecified), the activity change was -17.6%. The figure for `Cc1ccc(S(=O)(=O)c2cc3c(=O)n4cccc(C)c4nc3n(CCc3ccccc3)c2=N)cc1C` is 20.8%.
